Rows were chosen to be rich in hits. Some 4.2% of all compounds tested hit in one or more screens of this group.
PrPC TRFRET – inhibitors of human cell surface prion protein PrPC; 0.43% of 370,000 active; TR-FRET read-out; P04156; inhibition, % at 13.8 µM; in the data active = inhibition above about 24%; note: 0% = median of the test wells and 100% = reference compound wells
FBA Mtb inh – inhibits M. tuberculosis FBA enzyme. P9WQA3. purified M. tuberculosis FBA, fluorescence read-out. inhibition, % at 1 µM. 2.3% of 360,000 active; in the data active = inhibition above about 27%;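 note: 0% = vehicle and 100% = reference inhibitor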
GDH-TPI inh – inhibits GDH-TPI coupling enzymes, artifact for Mtb FBA screen; GDH-TPI coupled enzyme counterscreen, NADH absorbance; AID 588335; inhibition, % at 4.8 µM; 1.2% of 360,000 active; in the data active = inhibition above about 30%;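 note: 0% = DMSO wells and 100% = wells lacking the enzyme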
RecA intein inh – Mtb RecA intein splicing inhibition; P9WHJ3; cell-free RecA intein splicing, fluorescence; inhibition, % (concentration not given with the values); 0.75% of 290,000 active; in the data active = inhibition above about 30%;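 note: 0% = vehicle wells and 100% = reference inhibitor control wells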
Target sequence (P9WHJ3 whole entry, looked up): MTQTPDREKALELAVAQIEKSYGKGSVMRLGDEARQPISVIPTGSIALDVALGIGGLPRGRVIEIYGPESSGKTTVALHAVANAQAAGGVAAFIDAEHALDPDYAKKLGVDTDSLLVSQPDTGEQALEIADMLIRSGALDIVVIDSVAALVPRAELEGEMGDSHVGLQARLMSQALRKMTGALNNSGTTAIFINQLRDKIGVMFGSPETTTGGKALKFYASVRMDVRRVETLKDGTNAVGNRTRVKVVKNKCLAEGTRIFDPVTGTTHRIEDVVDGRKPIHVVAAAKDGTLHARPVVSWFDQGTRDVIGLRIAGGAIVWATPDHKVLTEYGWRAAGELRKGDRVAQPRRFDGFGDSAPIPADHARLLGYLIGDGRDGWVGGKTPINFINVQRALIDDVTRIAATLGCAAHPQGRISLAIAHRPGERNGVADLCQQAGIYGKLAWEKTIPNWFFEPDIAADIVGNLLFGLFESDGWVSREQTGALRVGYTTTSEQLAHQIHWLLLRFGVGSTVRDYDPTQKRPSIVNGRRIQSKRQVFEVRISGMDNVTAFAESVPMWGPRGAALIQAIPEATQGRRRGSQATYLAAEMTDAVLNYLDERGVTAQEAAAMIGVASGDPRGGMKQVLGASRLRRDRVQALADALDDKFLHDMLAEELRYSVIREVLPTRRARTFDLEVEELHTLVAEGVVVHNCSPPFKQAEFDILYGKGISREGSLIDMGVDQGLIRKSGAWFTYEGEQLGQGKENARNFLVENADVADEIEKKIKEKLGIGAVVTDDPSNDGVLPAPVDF
BJeLR lethal – BJeLR cell viability loss; BJeLR (HRASV12) viability, CellTiter-Glo ATP luminescence, 48 h; AID 1554; inhibition, % (test concentration not listed); 0.17% of 300,000 active; in the data active = inhibition above about 50%
PrPC TRFRET cf – cell surface PrPC inhibition, TR-FRET confirmation; shares compounds with PrPC TRFRET; cell surface PrPC level; inhibition, % at 13.8 µM; 65% of 1,500 active; in the data active = inhibition above about 25%
LD9 tox – kills or reduces viability of LD9 cells in PrPc counter-screen; shares compounds with PrPC TRFRET; LD9 cells cytotoxicity, luminescence viability; inhibition, % at 13.8 µM; 29% of 1,500 active; AID 743201; in the data active = inhibition above about 9.5%
Numbers without * were called inactive; · = not tested or not shown.

SMILES	PrPC TRFRET	FBA Mtb inh	GDH-TPI inh	RecA intein inh	BJeLR lethal	PrPC TRFRET cf	LD9 tox
C(=N/N1CCN(c2ccccc2)CC1)/c1ccco1	-4	·	·	·	·	·	·
CC1=CC(c2ccc(Cl)cc2)n2ncnc2N1 (stereo unspecified)	4	17	6	1	12	·	·
COc1ccc(CSc2nnc(SCC(=O)Nc3ccccc3-c3ccccc3)s2)cc1	11	·	·	·	·	·	·
C/C(=N/NC(=O)c1ccc2c(c1)OCO2)c1ccc(NC(=O)C(F)(F)F)cc1	12	0	8	0	4	·	·
CC(C)(C)c1ccc(CNc2nc(-c3ccccn3)nnc2-c2ccccc2)cc1	24*	·	·	·	·	38*	33*
COc1ccc(-c2cnc3c(NC(C)=O)cc(-c4ccccc4OC)cn23)cc1OC	0	9	9	·	·	·	·
CSc1nc2ccc(NC(=O)c3ccco3)cc2s1	11	-4	21	-1	-8	·	·
Cc1ccc(SC2=C[C@@]3(O)CC[C@@H](O)[C@@](Sc4ccc(C)cc4)(C2=O)[C@H]3O)cc1	27*	·	·	·	·	20	-9
Cc1nc(CS(=O)(=O)c2ccccc2)cc(Sc2ccccc2Cl)n1	5	2	-1	2	9	·	·
CN(C)c1ccc(-[n+]2c(-c3ccccc3)cc(-c3ccccc3)cc2-c2ccccc2)cc1	31*	-6	18	·	56*	41*	47*
CCOC(=O)C(C)Sc1nc2c(c(-c3cccs3)c1C#N)CCC2 (stereo unspecified)	65*	4	8	-8	-11	76*	-4
CC(=O)Nc1ccc(Nc2nc(-c3ccccc3)nc3ccccc23)cc1	30*	1	12	0	3	18	17*
N#Cc1c(SC(C(=O)O)c2ccccc2)nc2c(c1-c1cccs1)CCCC2 (stereo unspecified)	52*	-3	5	13	-2	52*	-9
Cc1cc2cc(CNC(=O)c3ccc(S(=O)(=O)N4CCCCC4)cc3)ccc2[nH]1	29*	-4	9	4	-10	12	-5
COc1ccc([C@H]2OC(=O)C[C@@H]2C(=O)N2CCN(c3ccccc3Cl)CC2)cc1OC	-1	·	·	·	·	·	·
COC(=O)[C@]12CCCCC=C1N(Cc1ccc(OC)cc1)C(=O)[C@@H]2CC(=O)NCc1cccc(C(F)(F)F)c1	9	·	·	·	·	·	·
N#Cc1c(N)n(C2OC(CO)C(O)C2O)c2ncnc(N)c12 (stereo unspecified)	26*	-1	-8	·	·	30*	34*
COc1ccc(/C=C/C(=O)NCCn2c(C)cc3ccccc32)cc1OC	64*	0	20	2	3	2	6
CCc1cc(C(=O)Cc2ccc(F)cc2)c(O)cc1O	7	4	27	6	0	·	·
COc1ccc(-c2cc(NC(=O)Cc3c[nH]c4ccccc34)ccc2Nc2cccnc2)c(OC)c1	-7	·	·	·	·	·	·
C[C@H]1C[C@@H](C)C(=O)[C@@H]([C@H](O)CC2CC(=O)NC(=O)C2)C1	89*	3	-6	0	44	98*	32*
N#Cc1nc(Cc2cccc3ccccc23)oc1NCCN1CCCCC1	-1	3	7	1	0	·	·
Cc1c(OCC(=O)NC(Cc2ccc(Cl)cc2)C(=O)O)ccc2c3c(c(=O)oc12)CCCC3 (stereo unspecified)	11	6	7	4	6	·	·
C=CC[C@@H]1NN2C(=O)[C@@H](CCCC)[C@@H]3c4ccccc4C=NN3[C@@H]2c2ccccc21	5	·	·	·	·	·	·
COC(=O)CSc1nc(COc2ccccc2)nc2ccccc12	49*	-1	6	14	-6	66*	-6
O=c1c2cc3cc(Cl)ccc3nc2ncn1N1CCCCC1	-3	·	·	·	·	·	·
CC(=O)NC(c1cccc([N+](=O)[O-])c1)c1ccc2cccnc2c1O (stereo unspecified)	40*	-1	4	5	35	37*	38*
COC(=O)C(C)Oc1ccc(Cc2ncc(C(F)(F)F)cc2Cl)cc1 (stereo unspecified)	62*	3	-2	3	-3	0	-11
C[C@@H]1CCN(C2CC2)S(=O)(=O)c2c(cccc2N2CCC[C@H]2CO)O1	4	·	·	·	·	·	·
CCN(CC(=O)Nc1c(F)cccc1F)C(=O)c1cc(-c2cccs2)nn1-c1ccccc1	25*	2	1	1	0	28*	-8
